The results in this text go back to PubChem BioAssay AID488922 (Johns Hopkins Ion Channel Center, 2010).

The campaign covered roughly 310,000 compounds. About 3,800 (1.2%) were called active.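 How the source made its calls: active means ratio B-score over 3 SD below the library mean, with starting fluorescence within 5 SD of its mean; inactive means the rest, inconclusive results apart.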 For the sample, actives were picked, then their nearest neighbours and some compounds at random.

This assay deals with Potassium channel subfamily K member 9 (Homo sapiens) (UniProt Q9NPC2). The assay is described as follows: KCNK9 potassium channel inhibitors, primary screen, HEK293 cells, thallium flux (AID 488922).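 On B-score: negative B-score means less thallium flux so channel inhibition.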 The following applies: HEK293 KCNK9, FluxOR thallium flux fluorescence, at 10 µM; hits give low values.
Sequence of Potassium channel subfamily K member 9 (Homo sapiens) (Q9NPC2 whole entry, looked up): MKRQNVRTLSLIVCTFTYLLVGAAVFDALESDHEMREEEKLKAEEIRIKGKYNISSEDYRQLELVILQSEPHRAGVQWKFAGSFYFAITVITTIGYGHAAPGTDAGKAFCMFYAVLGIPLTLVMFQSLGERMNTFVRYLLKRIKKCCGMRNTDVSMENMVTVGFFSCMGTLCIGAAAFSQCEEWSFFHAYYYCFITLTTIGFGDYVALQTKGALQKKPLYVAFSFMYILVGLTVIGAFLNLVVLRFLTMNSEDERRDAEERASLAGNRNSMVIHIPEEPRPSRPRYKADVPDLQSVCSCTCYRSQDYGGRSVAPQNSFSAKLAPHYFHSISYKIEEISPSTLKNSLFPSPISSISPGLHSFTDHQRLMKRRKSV
In the case of `COc1ccccc1-n1ccnc(SCC(=O)NC2CCCCC2)c1=O`, the B-score result was “inactive”. The same measure for `CC(C)CC(=O)Nc1ccc(Cc2ccncc2)cc1`: “inactive”; for `O=C(Nc1ccc(Br)cc1)c1cccc(NC(=O)C2C3CC4OC(=O)C2C4C3)c1` (centres undefined): “inactive”. The value for `CCc1ccc(NC(=O)Cn2nc(C)c([N+](=O)[O-])c2C)cc1` was “inactive”; that for `CCCCCCCCCCOC(=O)Cn1c(COc2cccc(OC)c2)[n+](C)c2ccccc21` was -17.1 (active). The value for `Cc1ccc(S(=O)(=O)N(CC(=O)Nc2cccnc2)c2ccc(Br)cc2)cc1` was “inactive”. For `COc1ccc2c3c(c(=O)oc2c1OCC(=O)C(C)(C)C)CCCC3`, the B-score entry was “inactive”. The value for `c1ccc(CCn2nnnc2CN2CCN(C3CCCC3)CC2)cc1` was “inactive”. On to `COc1cccc(NC(=O)c2ccc(Cn3cc([N+](=O)[O-])cn3)o2)c1`, for which the B-score entry was “inactive”. Consider `CCC(=O)Nc1nnc(S(=O)(=O)N2CCCc3ccccc32)s1`, for which the B-score entry was “inactive”. The same measure for `CC1Cc2ccccc2N1C(=O)c1cc2sccc2n1Cc1ccccc1` (centres undefined): “inactive”; for `COCCN(Cc1nc(-c2ccc(C(F)(F)F)cc2)no1)C(C)C`: “inactive”; for `CCC(C)n1c(-c2cc(OC)c(OC)c(OC)c2)nc2nc3ccccc3nc21` (centres undefined): -15.1 (active). The same measure for `O=c1c([N+](=O)[O-])cc(C(F)(F)F)cn1Cc1cccc(Cl)c1`: “inactive”; for `c1ccc(C(c2ccccc2)N2CCN(Cc3nnnn3C3CCCCC3)CC2)cc1`: -14.6 (active); for `CC(=O)Nc1ccc(OCCC[n+]2cccc(C(=O)[O-])c2)cc1`: “inactive”. On to `C/C=N/N(c1ccccc1)c1ccccc1`, for which the B-score result is “inactive”.

For `Cc1ccccc1-n1cc(CNC(=O)CC2C(=O)NCCN2C/C=C/c2ccccc2)cn1` (centres undefined), the B-score result is “inactive”.

For the compound `COC(=O)COc1ccc2c(=O)c(Oc3ccccc3Br)coc2c1`, the B-score result was “inactive”. As to `NC(N)=Nc1nc(-c2ccccc2)c2cc(Cl)ccc2n1`, the B-score was -6.86 (active). The value for `CN(C)S(=O)(=O)N1CCC(Oc2cccc(C(=O)NCCCC3CCCC3)c2)CC1` was -14.3 (active). On to `N#Cc1c(NC(=O)CCCN2C(=O)c3ccccc3C2=O)oc(-c2ccccc2)c1-c1ccccc1`, for which the B-score result is “inactive”. The same measure for `Cc1c(/C=N\NC(=O)c2cc3ccccc3o2)c2ccccc2n1C`: -6.85 (active); for `O=C(CSc1nnc(-c2cccnc2)n1Cc1ccco1)c1ccc(Cl)c(Cl)c1`: “inactive”.

Take `CC(C)c1nnc(NC(=O)C2CC(=O)N(CCc3ccc(F)cc3)C2)s1` (centres undefined): the B-score entry is “inactive”. The same measure for `CC1(C)C2CC[C@]3(C)C(CC=C4[C@@H]5C[C@@](C)(CO)CC[C@]5(C(=O)O)CC[C@]43C)[C@@]2(C)CC[C@@H]1O` (some centres undefined): “inactive”; for `COc1cc(NC(=S)NCc2ccc(S(N)(=O)=O)cc2)cc(OC)c1`: “inactive”.

For the compound `CCCN1C(=O)C(Cc2nc3ccccc3c(=O)n2-c2ccccc2)c2cc(C)ccc21` (centres undefined), the B-score was -9.54 (active).

Consider `Cc1cc(=O)oc2c1ccc1ccccc12`, for which the B-score entry is “inactive”.

For the compound `COc1cc(NC(=S)NCCSc2ccc(C)cc2)cc(OC)c1`, the B-score was -9.28 (active).

On to `CCCCC(=O)NNC(=S)NC(=O)C(c1ccccc1)c1ccccc1`, for which the B-score result was “inactive”. The value for `CC1=C(N2CCN(c3ncccn3)CC2)CCC1=O` was “inactive”; that for `CCN(CC)C(=O)CN(c1cccc([N+](=O)[O-])c1)S(=O)(=O)c1ccccc1` was “inactive”; that for `COC(=O)N/N=C/c1cn(CCCOc2ccc(C)cc2)c2ccccc12` was “inactive”. Take `O=C(Cc1ccc(F)cc1)N1CCN=C1SCc1cccc([N+](=O)[O-])c1`: the B-score result is “inactive”. With `COc1cc(Cl)c(C)cc1NC(=O)CSc1nnc(-c2cccnc2)n1Cc1ccco1`, the B-score result is “inactive”.

Turning to `O=C1c2ccccc2C(=O)C1c1ccccc1F`, the B-score result was “inactive”. As to `O=C(c1cccc([N+](=O)[O-])c1)N1CCN(Cc2ccccc2)CC1`, the B-score entry was “inactive”. The value for `CN(C)c1ccc(/C=N/N(Cc2ccccc2)c2ccccc2)cc1` was “inactive”.

For the compound `CCC[C@@H]1C[C@@]1(CCC)[C@@H](NC(=O)c1ccccc1)c1ccc(C(=O)OC)cc1`, the B-score result is “inactive”. Consider `CCOC(=O)Cn1c(-c2cccnc2Cl)nc2ccccc21`, for which the B-score entry was “inactive”. The same measure for `O=C(COc1ccc(Cl)cc1Cl)N/N=C/c1ccccn1`: -9.19 (active).

`COc1ccccc1-c1nc(SC)n[nH]1`: the B-score result is “inactive”. The same measure for `COc1cccc(COc2ccc(N(C)S(=O)(=O)c3ccccc3)cc2)c1`: -14.1 (active); for `CCCCCCCC(=O)NC(Nc1ccccc1OC)C(Cl)(Cl)Cl` (centres undefined): “inactive”. The value for `CCOC(=O)C1CCc2nc3ccccc3c(=O)n21` (centres undefined) was “inactive”; that for `C/C(=N\NC(=O)CCn1nc(C)cc1C)C(C)(C)C` was “inactive”.

On to `COc1ccc2[nH]c(=O)c(CN(Cc3nnnn3CCc3ccccc3)CC3CCCO3)cc2c1` (centres undefined), for which the B-score result is “inactive”. The same measure for `Cc1cc(C)n(-c2ccc(NC(=O)C3CCCCN3C(=O)c3cccs3)cc2)n1` (centres undefined): “inactive”. The same measure for `O=C(CSc1ncnc2scc(-c3ccccc3)c12)NCc1ccc2c(c1)OCO2`: -6.9 (active); for `O=S(=O)(Nc1ccccc1Br)c1cccs1`: “inactive”. The same measure for `COc1ccccc1NC(=O)C1CCCN1S(=O)(=O)c1ccc(Cl)cc1` (centres undefined): “inactive”; for `Cc1c(NC(=O)c2cc(-c3ccc(Cl)s3)nc3ccccc23)c(=O)n(-c2ccccc2)n1C`: “inactive”.

Consider `COc1ccc(N2C(=O)c3ccccc3NC2c2ccc(OC)c(CN3CCOCC3)c2)cc1` (centres undefined), for which the B-score entry was “inactive”. Regarding `COCCNC(=S)N(Cc1cccnc1)Cc1ccc(OC)c(OC)c1`, the B-score entry was “inactive”. The value for `COc1ccc(OC)c(C(O)c2nc3ccccc3n2C)c1` (centres undefined) was -7.74 (active). The value for `O=C(Nc1ccc2c(c1)OCO2)c1sc2cc(Cl)ccc2c1Cl` was “inactive”; that for `O=C(/C=C/c1ccc(N2CCOCC2)cc1)c1ccccc1` was “inactive”; that for `CC(C)CNC(=O)C(=O)NCC(c1ccc2c(c1)OCO2)N1CCOCC1` (centres undefined) was “inactive”. For the compound `O=C(NCCCO)/C(=C\C=C\c1ccccc1)NC(=O)c1ccccc1Cl`, the B-score result was “inactive”. The value for `CC1CCN(S(=O)(=O)c2nnc(NC(=O)COc3ccccc3F)s2)CC1` was “inactive”; that for `O=C(OCC(=O)N(CCc1ccccc1)Cc1ccccc1)c1ccccc1[N+](=O)[O-]` was -17.6 (active); that for `CC1=CC(=C(C#N)c2nc3ccccc3s2)C=C(C)N1c1ccc(F)cc1F` was “inactive”.

For `O=C1CC2(CC(c3ccc(Cl)cc3)=NO2)C(=O)N1c1ccccc1` (centres undefined), the B-score entry is “inactive”. The value for `Cc1ccc(C)c(NC(=O)CSc2nnc(Cc3cccn3C)n2-c2ccc(F)cc2)c1` was “inactive”.

For `CCc1ccccc1NC1c2ccccc2C(=O)N1c1cccnc1` (centres undefined), the B-score result was “inactive”. On to `COc1ccc(C2CC(c3cccs3)=NN2c2ccccc2)cc1` (centres undefined), for which the B-score was -11.3 (active).

As for `Cc1noc(C)c1C(=O)OCC(=O)N1CCN(S(=O)(=O)c2ccc3ccccc3c2)CC1`, the B-score result is “inactive”. The same measure for `O=C(CN1CCN(c2nc(-c3ccccc3)cs2)CC1)NCc1ccc2c(c1)OCO2`: “inactive”.
